# Data published in the supplement of paper PMC10849652.
# The full data set covers some 7,900 targets. This sample favours those with a hit. About 0.6% of all pairs of compound and target were hits. A number with no mark means an inactive call.
# Tests used:
# Test in all cases: log2 fold change, soluble protein after heating vs DMSO (PISA); higher = thermal stabilisation; K562 cells, 10 uM, 30 min; active = over 0.2 and 3.5 SD of the protein, either way, in both replicates (recomputed)
# [1] = compound: CC[C@@H]1C(=O)N(C)c2cnc(Nc3ccc(C(=O)NC4CCN(C)CC4)cc3OC)nc2N1C1CCCC1
# Method in brief: (§1)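 Quantification of soluble protein used TMTpro 16plex LC-MS/MS, with channel sums equalised. Samples were the supernatant after 21,000xg for 90 min of pooled aliquots from K562 cells (2×10^6 cells/mL) treated with 10 μM compound for 30 min, heated for 3 min over 48°C-58°C, and extracted in PBS with 0.5% NP-40 at 4°C. Values, from duplicates, describe thermal stability against control samples on a log2 fold-change scale.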
# [2] = compound: CC[C@@H]1C(=O)N(C)c2cnc(Nc3ccc(C(=O)N[C@H]4CC[C@H](N5CCN(CC6CC6)CC5)CC4)cc3OC)nc2N1C(C)C [volasertib]
# Method in brief: as §1
# [3] = compound: CC[C@H](C)N1C=C(C2=C(C=C(C=C21)C3=CN=C(C=C3)N4CCNCC4)C(=O)NCC5=C(C=C(NC5=O)C)C)C
# Method in brief: as §1
# [4] = compound: CC[C@H](C)[C@@H](C(=O)N[C@@H]([C@@H](C)O)C(=O)N[C@@H](CC(C)C)C(=O)[C@]1(CO1)C)NC(=O)[C@H]([C@@H](C)CC)N(C)C(=O)C [epoxomicin]
# Method in brief: as §1
# [5] = compound: CCn1c(C(=O)N(C2CC2)C2CC2)cc2c3c(ncn3C)c(Nc3cc(C)n(C)n3)nc21
# Method in brief: as §1
# [6] = compound: CCn1cc(-c2ccnc3[nH]c(-c4cccc(CN(C)C)c4)cc23)c(-c2ccc(NC(=O)N(C)C)cc2)n1
# Method in brief: as §1
# [7] = compound: CN(C)CC(=O)Nc1ccc2[nH]c(=O)c3ccccc3c2c1
# Method in brief: as §1
# [8] = compound: CN(CCOC1=CC=C(C=C1)C[C@H]2C(=O)NC(=O)S2)C3=CC=CC=N3 (racemic) [rosiglitazone]
# Method in brief: as §1
# [9] = compound: CN1C2=C(C3=C1C(=O)N(N=C3)CC4=CC(=CC=C4)N)SC(=C2)S(=O)C
# Method in brief: as §1
# [10] = compound: CN1CCC(CNc2ccc3ncc(-c4cccc(OC(F)(F)F)c4)n3n2)CC1
# Method in brief: as §1
# [11] = compound: CN1CCN(CCOc2cc(OC3CCOCC3)c3c(Nc4c(Cl)ccc5c4OCO5)ncnc3c2)CC1 [saracatinib]
# Method in brief: as §1
# [12] = compound: CN1CCN(c2nc(C3=C(c4c[nH]c5ccccc45)C(=O)NC3=O)c3ccccc3n2)CC1 [sotrastaurin]
# Method in brief: as §1
# [13] = compound: CN1CC[C@H](c2c(O)cc(O)c3c(=O)cc(-c4ccccc4Cl)oc23)[C@H](O)C1 [alvocidib]
# Method in brief: as §1
# [14] = compound: CN1CCc2c(c3ccccc3n2Cc2ccc(C(=O)NO)cc2)C1 [Tubastatin A]
# Method in brief: as §1
# [15] = compound: CNC(=O)C1=CC=CC=C1NC2=NC(=NC=C2Cl)NC3=C(C=C(C=C3)N4CCOCC4)OC
# Method in brief: as §1
# [16] = compound: CNC(=O)c1ccc(Nc2ncc(C(F)(F)F)c(NCc3nccnc3N(C)S(C)(=O)=O)n2)cc1 [defactinib]
# Method in brief: as §1
# [17] = compound: CNCc1ccc(-c2[nH]c3cc(F)cc4c3c2CCNC4=O)cc1 [rucaparib]
# Method in brief: as §1
# [18] = compound: CNc1nc(-c2ccc3c(N)n[nH]c3c2)cc(N2C[C@@H](C(=O)NC3CCCCC3)CC[C@H]2C)n1
# Method in brief: as §1
# [19] = compound: COC(=O)N[C@@H](C)CNc1nccc(-c2cn(C(C)C)nc2-c2cc(Cl)cc(NS(C)(=O)=O)c2F)n1 [encorafenib]
# Method in brief: as §1
# [20] = compound: COC(=O)[C@H](CCSC)NC(=O)C1=C(C=C(C=C1)NC[C@H](CS)N)C2=CC=CC=C2
# Method in brief: as §1
# Sequence of UniProt Q9NTI5 (Q9NTI5 whole entry, looked up): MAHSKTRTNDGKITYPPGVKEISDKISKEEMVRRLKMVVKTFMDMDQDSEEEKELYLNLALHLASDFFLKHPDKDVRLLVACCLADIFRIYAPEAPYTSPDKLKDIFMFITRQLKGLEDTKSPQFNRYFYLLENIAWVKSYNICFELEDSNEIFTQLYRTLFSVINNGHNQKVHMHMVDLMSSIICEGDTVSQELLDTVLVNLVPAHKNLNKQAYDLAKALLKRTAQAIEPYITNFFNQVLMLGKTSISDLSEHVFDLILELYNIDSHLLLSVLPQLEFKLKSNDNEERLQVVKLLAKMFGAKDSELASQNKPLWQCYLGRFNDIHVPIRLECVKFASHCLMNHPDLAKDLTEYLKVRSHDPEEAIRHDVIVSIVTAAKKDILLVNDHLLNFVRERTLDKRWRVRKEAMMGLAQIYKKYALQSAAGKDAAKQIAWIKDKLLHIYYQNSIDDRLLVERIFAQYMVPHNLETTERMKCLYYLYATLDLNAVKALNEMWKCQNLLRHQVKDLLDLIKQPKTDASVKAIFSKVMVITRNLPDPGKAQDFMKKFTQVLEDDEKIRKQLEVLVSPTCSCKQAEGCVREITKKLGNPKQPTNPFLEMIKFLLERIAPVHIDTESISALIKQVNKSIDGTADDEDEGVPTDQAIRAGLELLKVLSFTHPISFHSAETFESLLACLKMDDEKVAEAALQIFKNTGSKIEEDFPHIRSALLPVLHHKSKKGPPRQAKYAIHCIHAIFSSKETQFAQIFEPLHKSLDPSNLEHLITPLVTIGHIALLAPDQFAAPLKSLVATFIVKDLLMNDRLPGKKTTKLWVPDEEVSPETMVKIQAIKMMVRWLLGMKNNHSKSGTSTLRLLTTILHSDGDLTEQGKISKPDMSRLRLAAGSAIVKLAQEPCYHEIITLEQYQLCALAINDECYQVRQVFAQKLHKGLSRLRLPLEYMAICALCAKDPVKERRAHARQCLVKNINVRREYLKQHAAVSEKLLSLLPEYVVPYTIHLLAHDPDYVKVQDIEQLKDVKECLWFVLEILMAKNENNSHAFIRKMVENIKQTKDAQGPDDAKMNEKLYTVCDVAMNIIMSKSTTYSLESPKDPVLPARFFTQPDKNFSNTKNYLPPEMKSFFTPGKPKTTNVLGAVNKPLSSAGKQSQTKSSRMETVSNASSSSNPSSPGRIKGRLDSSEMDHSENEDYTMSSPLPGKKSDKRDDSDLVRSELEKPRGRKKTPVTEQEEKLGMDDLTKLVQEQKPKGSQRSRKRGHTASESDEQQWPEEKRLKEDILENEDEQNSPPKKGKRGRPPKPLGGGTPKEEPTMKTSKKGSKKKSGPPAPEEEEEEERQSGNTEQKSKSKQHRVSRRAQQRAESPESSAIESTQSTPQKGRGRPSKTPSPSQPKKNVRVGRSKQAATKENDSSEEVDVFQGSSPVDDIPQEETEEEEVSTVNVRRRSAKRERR
# Sequence of UniProt O43242 (O43242 whole entry, looked up): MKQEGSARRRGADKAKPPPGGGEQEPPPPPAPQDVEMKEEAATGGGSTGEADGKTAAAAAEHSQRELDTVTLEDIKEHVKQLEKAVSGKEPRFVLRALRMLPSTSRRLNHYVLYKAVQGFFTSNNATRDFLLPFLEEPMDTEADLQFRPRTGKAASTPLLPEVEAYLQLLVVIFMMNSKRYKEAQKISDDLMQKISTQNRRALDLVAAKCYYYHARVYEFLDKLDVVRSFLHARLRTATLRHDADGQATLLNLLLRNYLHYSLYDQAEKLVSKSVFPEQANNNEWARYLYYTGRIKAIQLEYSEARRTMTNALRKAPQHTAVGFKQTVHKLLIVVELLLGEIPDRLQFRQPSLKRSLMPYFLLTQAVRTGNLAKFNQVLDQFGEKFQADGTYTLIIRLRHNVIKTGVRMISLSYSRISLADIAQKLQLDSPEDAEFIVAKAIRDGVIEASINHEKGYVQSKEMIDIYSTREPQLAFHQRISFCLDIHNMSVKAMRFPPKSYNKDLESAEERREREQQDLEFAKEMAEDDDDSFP
# Sequence of UniProt P49585 (P49585 whole entry, looked up): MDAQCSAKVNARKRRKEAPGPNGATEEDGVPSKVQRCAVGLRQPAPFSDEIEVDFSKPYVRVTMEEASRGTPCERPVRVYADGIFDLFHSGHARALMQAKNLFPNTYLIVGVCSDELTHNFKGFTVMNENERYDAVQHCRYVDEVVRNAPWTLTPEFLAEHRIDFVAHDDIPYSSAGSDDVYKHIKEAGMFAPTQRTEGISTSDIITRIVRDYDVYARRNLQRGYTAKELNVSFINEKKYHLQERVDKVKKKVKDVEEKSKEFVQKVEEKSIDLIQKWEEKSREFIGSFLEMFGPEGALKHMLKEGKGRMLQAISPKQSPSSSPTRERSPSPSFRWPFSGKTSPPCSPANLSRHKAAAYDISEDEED
# Sequence of UniProt P05771 (P05771 whole entry, looked up): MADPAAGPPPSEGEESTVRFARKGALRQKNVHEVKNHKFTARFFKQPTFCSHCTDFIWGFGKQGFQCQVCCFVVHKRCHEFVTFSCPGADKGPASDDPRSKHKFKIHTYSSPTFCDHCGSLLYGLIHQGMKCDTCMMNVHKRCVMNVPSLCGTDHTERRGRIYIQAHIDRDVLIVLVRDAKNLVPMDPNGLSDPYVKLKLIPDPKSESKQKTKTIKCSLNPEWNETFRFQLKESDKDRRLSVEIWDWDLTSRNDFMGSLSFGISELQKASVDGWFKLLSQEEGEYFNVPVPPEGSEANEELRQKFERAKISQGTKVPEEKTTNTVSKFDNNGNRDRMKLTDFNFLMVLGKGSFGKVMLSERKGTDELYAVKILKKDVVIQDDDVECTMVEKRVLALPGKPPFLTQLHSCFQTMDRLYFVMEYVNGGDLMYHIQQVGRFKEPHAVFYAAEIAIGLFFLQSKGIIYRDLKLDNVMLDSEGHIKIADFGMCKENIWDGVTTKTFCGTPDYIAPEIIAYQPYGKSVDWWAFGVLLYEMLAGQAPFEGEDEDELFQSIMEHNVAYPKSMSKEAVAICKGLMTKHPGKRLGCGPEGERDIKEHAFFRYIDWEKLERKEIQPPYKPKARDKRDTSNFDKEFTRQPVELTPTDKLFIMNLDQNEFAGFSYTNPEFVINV
# Sequence of UniProt Q53EL6 (Q53EL6 whole entry, looked up): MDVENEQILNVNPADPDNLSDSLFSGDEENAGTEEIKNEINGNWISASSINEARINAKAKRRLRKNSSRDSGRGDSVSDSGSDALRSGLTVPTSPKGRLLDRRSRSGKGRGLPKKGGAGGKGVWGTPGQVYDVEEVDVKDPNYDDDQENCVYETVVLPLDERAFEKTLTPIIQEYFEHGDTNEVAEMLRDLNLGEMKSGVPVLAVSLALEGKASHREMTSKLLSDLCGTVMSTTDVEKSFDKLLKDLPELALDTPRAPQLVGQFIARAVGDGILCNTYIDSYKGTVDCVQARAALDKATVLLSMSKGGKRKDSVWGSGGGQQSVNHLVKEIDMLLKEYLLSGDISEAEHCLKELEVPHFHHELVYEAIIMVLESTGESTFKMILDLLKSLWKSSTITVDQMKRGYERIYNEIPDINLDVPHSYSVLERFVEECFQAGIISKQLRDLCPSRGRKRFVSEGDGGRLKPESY
# Sequence of UniProt P29590 (P29590 whole entry, looked up): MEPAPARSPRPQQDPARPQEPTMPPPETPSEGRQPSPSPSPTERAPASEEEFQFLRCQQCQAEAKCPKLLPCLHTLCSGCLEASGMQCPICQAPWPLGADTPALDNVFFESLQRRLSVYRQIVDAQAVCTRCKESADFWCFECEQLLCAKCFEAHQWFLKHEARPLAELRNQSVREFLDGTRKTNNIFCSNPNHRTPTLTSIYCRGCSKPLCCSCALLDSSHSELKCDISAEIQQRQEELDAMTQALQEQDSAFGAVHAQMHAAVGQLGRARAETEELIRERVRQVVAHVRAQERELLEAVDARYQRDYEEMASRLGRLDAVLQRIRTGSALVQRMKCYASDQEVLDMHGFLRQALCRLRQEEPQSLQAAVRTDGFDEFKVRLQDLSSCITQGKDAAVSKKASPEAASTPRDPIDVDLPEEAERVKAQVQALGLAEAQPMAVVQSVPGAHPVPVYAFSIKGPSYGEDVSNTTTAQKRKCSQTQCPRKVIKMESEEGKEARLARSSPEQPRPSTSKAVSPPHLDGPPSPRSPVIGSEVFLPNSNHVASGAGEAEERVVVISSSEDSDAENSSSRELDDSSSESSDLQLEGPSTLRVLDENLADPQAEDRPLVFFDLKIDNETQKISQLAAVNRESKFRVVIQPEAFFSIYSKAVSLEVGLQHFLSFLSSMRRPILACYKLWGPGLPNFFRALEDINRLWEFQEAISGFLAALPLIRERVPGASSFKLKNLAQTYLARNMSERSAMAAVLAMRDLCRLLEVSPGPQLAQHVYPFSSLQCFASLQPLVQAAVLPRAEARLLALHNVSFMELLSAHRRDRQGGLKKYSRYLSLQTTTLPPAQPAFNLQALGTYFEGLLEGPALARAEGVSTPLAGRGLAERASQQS
# Sequence of UniProt Q9NVM4 (Q9NVM4 whole entry, looked up): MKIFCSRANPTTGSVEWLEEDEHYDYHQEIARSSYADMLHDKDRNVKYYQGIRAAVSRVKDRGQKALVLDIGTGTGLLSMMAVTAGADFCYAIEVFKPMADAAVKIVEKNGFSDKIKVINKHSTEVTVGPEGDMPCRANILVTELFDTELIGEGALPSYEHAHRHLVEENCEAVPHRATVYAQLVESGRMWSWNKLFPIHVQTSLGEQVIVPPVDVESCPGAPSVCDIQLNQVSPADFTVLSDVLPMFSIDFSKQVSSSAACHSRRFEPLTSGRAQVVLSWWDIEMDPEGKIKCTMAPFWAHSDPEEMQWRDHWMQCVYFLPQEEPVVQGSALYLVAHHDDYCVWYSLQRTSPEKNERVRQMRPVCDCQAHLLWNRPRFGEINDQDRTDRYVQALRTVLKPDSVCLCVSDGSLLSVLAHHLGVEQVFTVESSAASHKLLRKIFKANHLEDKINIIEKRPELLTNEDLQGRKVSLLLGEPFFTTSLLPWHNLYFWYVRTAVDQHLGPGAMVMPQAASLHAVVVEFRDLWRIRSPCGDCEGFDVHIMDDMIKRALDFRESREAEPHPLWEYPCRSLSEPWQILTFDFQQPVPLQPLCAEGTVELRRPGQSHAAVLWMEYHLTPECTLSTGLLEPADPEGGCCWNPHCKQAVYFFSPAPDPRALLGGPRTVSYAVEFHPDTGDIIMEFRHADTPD
Target,log2 fold change [1],log2 fold change [2],log2 fold change [3],log2 fold change [4],log2 fold change [5],log2 fold change [6],log2 fold change [7],log2 fold change [8],log2 fold change [9],log2 fold change [10],log2 fold change [11],log2 fold change [12],log2 fold change [13],log2 fold change [14],log2 fold change [15],log2 fold change [16],log2 fold change [17],log2 fold change [18],log2 fold change [19],log2 fold change [20]
PPP2R5C isoform 4 (UniProt Q13362),-0.069,-0.127,0.042,0.19,0.018,-0.099,-0.048,0.052,-0.003,-0.11,-0.04,0.009,-0.063,0.012,-0.068,-0.083,-0.003,-0.032,0.06,-0.025
PML (UniProt P29590),-0.051,-0.136,0.027,-0.021,-0.001,-0.024,-0.049,0.026,0.015,-0.045,-0.001,-0.038,-0.005,-0.051,0.024,-0.053,-0.008,-0.031,0.005,0
PRKAB2 (UniProt O43741),0.085,-0.185,0.022,0.205,0.013,-0.089,0.067,0.044,0.043,-0.247,-0.064,-0.077,-0.094,0.039,-0.159,-0.084,-0.371,-0.022,0.118,-0.036
PTMA (UniProt P06454),-0.167,0.112,-0.064,0.2,0.017,-0.009,-0.01,-0.032,-0.027,-0.052,0.016,-0.026,-0.034,0.098,-0.07,-0.108,0.02,0.01,-0.05,-0.059
PLCG1 isoform 2 (UniProt P19174),-0.031,-0.25,0.05,0.014,-0.097,-0.187,0.085,0.09,0.083,-0.412 (active),-0.131,-0.005,-0.007,0.1,-0.048,-0.128,0.088,0.054,0.012,-0.007
PSMD3 (UniProt O43242),0.039,0.133,0,-0.337 (active),0.01,0.02,-0.01,-0.01,0.027,0.067,-0.06,-0.015,0.022,0.016,0.007,0.083,0.037,0.051,0.031,0.003
PCYT1A (UniProt P49585),-0.219,-0.332 (active),0.042,0.028,-0.029,-0.019,0.017,0.008,-0.022,-0.111,-0.014,-0.105,-0.254,0.013,0.032,-0.186,-0.127,-0.097,-0.001,-0.02
PDCD4 (UniProt Q53EL6),-0.26,-0.585 (active),-0.013,0.055,-0.045,-0.053,0.065,0.056,-0.107,0.011,-0.008,0.138,-0.113,0,0.177,-0.243,-0.113,0.114,0.073,-0.097
PMPCB (UniProt O75439),0.008,0.138,0.038,0.022,-0.017,-0.125,0.032,0.002,-0.084,0.098,0.001,0.051,-0.073,-0.068,0.005,-0.042,-0.033,-0.003,-0.022,-0.029
PDS5B (UniProt Q9NTI5),-0.004,0.024,0.12,0.105,-0.113,0.103,0.079,0.035,0.131,-0.41,-0.134,0.039,-0.097,0.14,-0.169,-0.101,-0.088,0.014,0,0.032
PRMT7 (UniProt Q9NVM4),-0.074,-0.461 (active),0.04,-0.036,-0.042,-0.077,0.032,0.082,0.022,-0.176,-0.02,-0.124,-0.219,0.088,0.004,-0.086,0.008,0.031,0.112,-0.04
PLA2G15 (UniProt Q8NCC3),-0.084,-0.166,0.026,0.01,-0.017,0.005,0.006,0.027,0.043,-0.076,-0.052,-0.095,0.028,0.036,0.065,0.012,-0.064,-0.036,0.176,-0.018
PRKCB isoform 2 (UniProt P05771),-0.068,-0.213 (active),0.04,0.03,-0.005,-0.06,0.006,0.007,-0.054,-0.135,-0.006,-0.343 (active),-0.014,-0.004,0.012,-0.03,0.001,-0.03,0.031,-0.001
PCBP2 (UniProt F8VRH0),-0.005,-0.051,0.165,-0.252,0.043,-0.201,0.139,-0.042,-0.306,-0.149,0.255,-0.319,0.106,0.155,0.105,0.009,0.066,-0.014,0.014,0.066
PECAM1 (UniProt P16284),0.116,0.061,-0.019,-0.027,0.022,-0.106,0.027,0.014,-0.067,0.168,0.062,0.062,0.005,0.096,-0.076,0,0,0.003,-0.092,-0.007
PCGF2 (UniProt P35227),-0.131,-0.089,0.012,-0.005,-0.054,-0.02,-0.03,0.028,-0.071,-0.282 (active),-0.029,0.04,-0.074,0.039,-0.057,-0.129,0.024,0.122,0.071,0.027
